# Measured values from ChEMBL document CHEMBL3988442, “University of Dundee, Small-Polar-MMV Screening Library” (2021).
# The whole screen tested about 48,000 compounds, of which about 13,000 (27%) showed an effect of 50% or more. Some of the results follow.
# System: Wolbachia pipientis
# Experiment: Anti-Wolbachia Cell-Based Screen
# Assay type: functional
# Set-up: scale not given: in the data most compounds retested in dose-response had high values
# Conditions: 5 µM
row,SMILES,Percent Effect
1,O=C(CCSc1ccccc1)NS(=O)(=O)c1ccc2c(c1)OCCO2,13.89%
2,CC(NC(=O)Cc1ccccc1F)(C(N)=O)c1cccc(Cl)c1 (stereo not drawn),85.68%
3,O=C(O)CCc1cccc(C2CCCN2Cc2ccc(F)c(F)c2)n1 (stereo not drawn),-6.193%
4,CCc1ccccc1OCCN1C[C@@H](NS(C)(=O)=O)[C@H](C(C)C)C1,0.8676%
5,CC(C)NC(=O)N1CCCC2(CC(C(=O)Nc3ccccc3)=NO2)C1 (stereo not drawn),111.3%
6,Cn1c(C(F)(F)F)nn(CCNC(=O)NCc2ccccc2)c1=O,-13.86%
7,Cc1nnc(N2C[C@@H](OCC3CCCC3)[C@H]3OCCC[C@H]32)s1.O=C(O)C(F)(F)F,-7.489%
8,CC1CN(C(=O)c2cc[nH]c(=O)c2)c2ccccc21 (stereo not drawn),6.091%
9,c1nc2c(c(NCCCn3cncn3)n1)CCN(CC1CCOC1)CC2 (stereo not drawn),11.83%
10,COc1ccc(Cl)cc1C(=O)NCC1CCN(C(=O)c2ccoc2)CC1,-13.86%
11,COc1ccc(CN(C)C(=O)CCc2c(C)nc(C)[nH]c2=O)cc1OC,10.21%
12,CCc1nc(C2CCCN(C(=O)NCCOC)C2)no1 (stereo not drawn),110.5%
13,COCc1ccc(CNc2cncc(-n3cccn3)n2)cc1,105.5%
14,COc1ccccc1-c1noc(CCC(=O)NC(C)Cn2cccn2)n1 (stereo not drawn),-41.91%
15,CC(C)(C)c1noc(CN2CCN(C(=O)c3ccco3)CC2)n1,-32.87%
16,CC1(C)OC(=O)N(CC(=O)N2CCC(c3ccccc3F)C2)C1=O (stereo not drawn),96.35%
17,Cc1csc(C2CCCCN2C(=O)Cn2cncn2)n1 (stereo not drawn),-6.402%
18,Cc1ccccc1S(=O)(=O)N1CCCCC1c1ccn[nH]1 (stereo not drawn),0.4281%
19,Cn1cnnc1C1CCCN(C(=O)NCc2ccccn2)C1 (stereo not drawn),107.2%
20,COC(=O)c1sccc1CN1CCN(C(=O)c2ccc(C)o2)CC1,-11.02%
21,COc1cc(NC(=O)N(C)Cc2ccc(Br)o2)ncn1,1.624%
22,O=C(O)C(F)(F)F.O=C(O)C(F)(F)F.c1ccc(CN2CCc3ncnc(C4CC4)c3CC2)nc1,-2.713%
23,CCC[C@H]1CN(Cc2ccc(N(C)C)nc2)C[C@@H]1NC(=O)CO,-10.52%
24,COc1cc(F)c(C(=O)NCc2cc(C)on2)c(F)c1,-19.16%
25,CC(C)NC(=O)c1nc(Cn2c(C(F)(F)F)nc3ccccc32)no1,97.59%

row,SMILES,Percent Effect
1,COCC1CN(C(=O)Cc2ccc(F)cc2)Cc2ccnn2C1 (stereo not drawn),27.63%
2,CCc1cc(CNC(=O)C2CCCN(C(=O)NCC(C)C)C2)[nH]n1 (stereo not drawn),152.4%
3,Cc1cccc(CN2CCc3ncnc(-c4ccsc4)c3CC2)n1.O=C(O)C(F)(F)F,18.15%
4,O=C(CN1C(=O)CCNC1=O)N1CCOC(c2ccc(Cl)c(Cl)c2)C1 (stereo not drawn),6.471%
5,COCCOc1ccc(F)cc1NCc1nc2ccccc2n1C,110.1%
6,CN1CCN(C(=O)c2cc3c(s2)CCN3C(=O)C2CC2)CC1,-4.007%
7,NS(=O)(=O)CCNC(=O)c1nnn(-c2ccc(F)cc2)c1C1CC1,1.057%
8,O=C(C1=CCCC1)N1C[C@H](Oc2cccnc2)[C@H]2OCCC[C@H]21,9.91%
9,CN(C)C(=O)Cn1cc(C(=O)N2CCCc3cccc(F)c32)nn1,105.3%
10,Cc1cc(N(C)C)nc(C2CCNC2)n1.Cl.Cl (stereo not drawn),120.8%
11,CC1(C)CN(Cc2cc(C3CCCCC3)no2)CC[C@]1(C)O,3.04%
12,CC(C)(O)c1cn(C2CCN(C(=O)CCC(F)(F)F)CC2)nn1,13.09%
13,COC(=O)c1cccn1C1CCN(C(=O)c2ccc(C)cc2O)CC1,105.5%
14,O=C(Nc1cccnc1)[C@H]1C[C@H]2OCC[C@H]2N(C(=O)c2ccsc2)C1.O=C(O)C(F)(F)F,-10.81%
15,COc1ccc(NC(=O)N2CCC3(CC2)NC(=O)CC3C(=O)O)c(C)c1 (stereo not drawn),2.707%
16,CN(CC(=O)Nc1cccnc1)C1CCCN(c2cccnn2)C1 (stereo not drawn),85.32%
17,O=C(N1CCCC1)N1CCN(c2ccc(Cl)nn2)C(=O)C1,104%
18,CCCn1c(C)c(CC(=O)NC)c2c1CC(C)(C)CC2=O,-16.12%
19,COCCNC(=O)C1CCCN1S(=O)(=O)c1sc(=O)[nH]c1C (stereo not drawn),-10.99%
20,O=C(NCc1cc2n(n1)CCCNC2)C1(c2ccccc2)CCCCC1,0.555%
21,COc1ccc(C(=O)NCC(=O)N(Cc2ccsc2)C2CC2)cc1OC,-17.21%
22,CC(C)Nc1ncnc2c1CCN(c1cc(C(F)(F)F)ncn1)CC2,-0.2205%
23,Cc1ccc(C2CCCN2Cc2nc3c(cnn3C)c(=O)[nH]2)cc1C (stereo not drawn),2.271%
24,CN(Cc1cncnc1)[C@@H]1CN(C(=O)C2CC2)[C@@H]2CCCO[C@H]12.O=C(O)C(F)(F)F,103.9%
25,O=C(NC1CCC1)c1n[nH]c2c1CNCC2,-9.631%

row,SMILES,Percent Effect
1,O=C(c1ccc(-c2cnco2)cc1)N1CCC(Nc2cccnn2)CC1,107%
2,COc1cccc2c1OCC(CNC(=O)CCCN1CCOCC1)C2 (stereo not drawn),2.111%
3,Cc1ccc(N(C)Cc2nnnn2C2CC2)c(C)c1,-2.761%
4,O=C(c1cnn2cc(CCO)cnc12)N1CCOC(C(F)(F)F)C1 (stereo not drawn),-0.009577%
5,CC(C)OC(=O)N1CCC(Cc2cccc(C(N)=O)c2)C1 (stereo not drawn),0.346%
6,O=C(NCCNc1ccc(C(F)(F)F)cn1)c1cc(Cl)ccc1F,114.8%
7,Cc1nc(CN2CC3(CCN(c4ncc(F)cn4)C3)CC2=O)cs1.O=C(O)C(F)(F)F (stereo not drawn),22.92%
8,Cc1nc(COc2cccc(C#N)c2)no1,2.018%
9,Cn1cc(CN2CCC3(CCCN(Cc4ccccn4)C3)CC2)cn1,-1.039%
10,CNC(=O)[C@@]12CCC3(CCN(S(C)(=O)=O)CC3)[C@@H]1CN(S(C)(=O)=O)C2,14.17%
11,Cc1ccn(CCC(=O)N2CCOC(c3nc(-c4cccs4)no3)C2)n1 (stereo not drawn),-6.468%
12,CCn1nc(C)c(CNC(=O)c2cn(CC3CCCO3)nn2)c1C (stereo not drawn),113.5%
13,Cc1cnn(C2CN(CC(=O)NCC3(c4ccccc4)CCC3)C2)c1,-4.16%
14,CC(C)c1cc(C(=O)N2CCN(c3ccncc3)CC2)n(C)n1,12.18%
15,Cc1nc2c(c(C)c1CC(=O)Nc1ccccc1F)c(=O)[nH]n2C,-18.93%
16,Cc1ccsc1CNC1CCCc2c1cnn2C.Cl (stereo not drawn),-3.429%
17,CN(Cc1cccnc1)Cc1cncc2c1CCN(c1ccccn1)C2.Cl.Cl.Cl,98.43%
18,CS(=O)(=O)CCOCCNc1cncc(Br)c1,-7.579%
19,CN1CCN(C2CCN(c3ccnc(-c4ccccc4)n3)CC2)C1=O,9.74%
20,c1cnc(N2C[C@H](OCC3CCOCC3)[C@H]3COC[C@H]32)nc1,-13.81%
21,CC(C)N(C)C(=O)CN1C(=O)OC[C@@H]1c1ccccc1,-15.23%
22,O=C(c1cnns1)N1CCN(Cc2ccc(F)cc2Cl)CC1,11.32%
23,CCN1CCN(C(=O)c2cnn(-c3ccccc3Cl)c2)CC1,0.9462%
24,c1ccc(Cn2ccnc2CNC2CCCOc3ccccc32)cc1 (stereo not drawn),-11.7%
25,O=C(C1CCOCC1)N1CCO[C@H]2[C@@H](OCc3ccncc3)CC[C@@H]21,-9.852%

row,SMILES,Percent Effect
1,CCn1nc(C)cc1C(=O)NCc1nc(C)cc(C)n1,-9.292%
2,Cn1c(=O)c2cc(C(=O)NCCOc3ccccc3)ccc2n(C)c1=O,103.9%
3,COCc1noc(-c2nn(-c3ccc(F)c(F)c3)c3c2CCC3)n1,-11.94%
4,CN(C)C(=O)N1CCN(Cc2ccccc2)[C@@H]2CS(=O)(=O)C[C@@H]21,-15.23%
5,CN(CC(N)=O)Cc1ccc(F)cc1Cl,-24.21%
6,COCCCN1CCN(C(=O)C(c2cccc(F)c2)N(C)C)CC1 (stereo not drawn),-8.976%
7,CCC(SC)C(=O)N1CCC(n2cccn2)CC1 (stereo not drawn),-7.031%
8,CC(C)n1cc(S(=O)(=O)N2CCCCC2)cn1,6.255%
9,COc1cc(CNc2cnn(CC(F)F)c2)ccc1O,77.84%
10,CC(=O)c1ccc(N2CCC3(CCC(=O)N(C4CC4)C3)CC2)nc1,5.2%
11,Cc1ccc(CN2CC[C@H]3O[C@@H](C(=O)N4CCCO4)CC[C@H]32)s1.O=C(O)C(F)(F)F,-7.276%
12,O=C1CC2(CCN(c3nccc(-c4cc(C(=O)O)ccn4)n3)CC2)CN1,4.533%
13,CN1CC[C@H](N(Cc2ccccc2)C2COC2)C[C@H](O)C1,101.7%
14,CCN(CC)c1ncc(Cl)c(C(=O)NC2CCC(O)CC2)n1 (stereo not drawn),-11%
15,Cc1ncsc1CN1C[C@H]2CC[C@@H]1CN(Cc1ccccc1)C2,1.915%
16,COc1cccc(CCC2CCCN(C(=O)c3n[nH]c4c3CCC4)C2)c1 (stereo not drawn),9.398%
17,CNC(=O)COc1nc(C(C)(C)C)no1,-5.111%
18,CCCc1n[nH]c(C2CN(CCCS(C)(=O)=O)CCO2)n1 (stereo not drawn),8.162%
19,CC(C)OCCCNC(=O)C1CCC(=O)N(C2CCCC2)C1 (stereo not drawn),25.57%
20,COc1cccc(OC)c1C(=O)N1CC(=O)N(C2CCC2)CC(O)C1 (stereo not drawn),125.2%
21,CC(=O)N1CCC2(CC1)CN(C(=O)C1CC1)c1ccc(F)cc12,-23.77%
22,CC(C)C(=O)N1CCc2c(CN(C)Cc3ccco3)cncc2C1.Cl.Cl,107%
23,OCC1CCCCN1Cc1cc(O)c2cccc(F)c2n1 (stereo not drawn),-10.07%
